PD-1 reverse act: activators reversing PD-1 mediated T-cell inhibition; primary human CD4 T cells, PD-L1 beads, CellTiter-Glo 96 h; activation, % (test concentration not listed); 29,000 tested, under 10 active; AID 2316; call rule not given here
Shh pathway inh: blocks Sonic Hedgehog signaling | 2.1% of 22,000 active | inhibition, % (concentration not given with the values) | Shh-LIGHT2 Gli-luciferase reporter, 30 h | AID 2313;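 active = mean inhibition across valid replicates above about 65%, limit read from the data; inconclusive = mean under the limit, yet half or more replicates past it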;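 note: pathway switched on by Shh-conditioned medium diluted 1 in 25 in low serum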
NOMO-1 viab: STK33 inhibitor candidate reducing NOMO-1 cell viability; NOMO-1 AML viability, CellTiter-Glo luminescence, 72 h; inhibition, % (no concentration beside the values); 7.5% of 37,000 active; AID 2330; in the data active = inhibition above about 80%; inconclusive = no clear call, values can overlap the other calls
Each line names hits and unclear results; the compound was inactive in the other large screens. In the library only some 7.7% were active in any assay of this set; here they are far more common.

C[C@H]1CN([C@@H](C)CO)C(=O)c2cccc(NC(=O)Nc3ccc(C(F)(F)F)cc3)c2O[C@@H]1CN(C)C(=O)Nc1cccc2ccccc12	NOMO-1 viab 102 (no result: PD-1 reverse act)
O=C(CC1(O)C(=O)N(Cc2ccccc2)c2ccc(Br)cc21)c1ccccc1[N+](=O)[O-] (configuration not stated)	NOMO-1 viab 100 (no result: Shh pathway inh)
CCOC(=O)c1c(C(C)(C)C)oc2ccc(OCC(=O)OC)cc12	none
COc1ccc(C[C@H](N)C(=O)N[C@@H]2[C@@H](CO)OC(n3cnc4c(N(C)C)ncnc43)[C@@H]2O)cc1 (some centres not stated)	Shh pathway inh 93, NOMO-1 viab 108 (no result: PD-1 reverse act)
O=C(COc1ccc(S(=O)(=O)N2CCCC2)cc1Cl)Nc1ccccc1	none (no result: Shh pathway inh)
COc1ccc(S(=O)(=O)Nc2cccc3c2O[C@@H](CN(C)Cc2ccc(C(F)(F)F)cc2)[C@@H](C)CN([C@H](C)CO)C3=O)cc1	NOMO-1 viab 96
Nc1ccc(OCC(O)C[n+]2ccccc2)cc1 (configuration not stated)	none (no result: Shh pathway inh)
COc1ccccc1NC(=O)C1C=C2C=CC=CC2OC1=Nc1ccccc1F (configuration not stated)	none
C[C@@H]1CN([C@@H](C)CO)C(=O)c2cccc(NC(=O)NC3CCCCC3)c2O[C@@H]1CN(C)Cc1ccc(C(=O)Nc2ccccc2N)cc1	NOMO-1 viab 129 (no result: Shh pathway inh)
COc1cc([C@@H](O)[C@@H](CO[C@@H]2O[C@H](CO)[C@@H](O)[C@H](O)[C@H]2O)Oc2ccc(/C=C/CO)cc2OC)ccc1O	none
N#Cc1c(C(F)(F)F)cc(-c2cccs2)nc1SCC(=O)Nc1c(F)cccc1F	none (no result: Shh pathway inh)
COc1ccc(S(=O)(=O)Nc2ccc3c(c2)C(=O)N([C@H](C)CO)C[C@H](C)[C@@H](CN(C)Cc2ccc(C(=O)O)cc2)OCCCC[C@@H](C)O3)cc1	none (no result: PD-1 reverse act, Shh pathway inh)
C[C@H](CO)N1C[C@H](C)[C@H](CN(C)Cc2ccc(C(=O)Nc3ccccc3N)cc2)Oc2c(NC(=O)Nc3ccc4c(c3)OCO4)cccc2C1=O	NOMO-1 viab inconclusive (no result: Shh pathway inh)
COc1cc2c(cc1NC(=O)C(C)Oc1cccc(Cl)c1)oc1ccccc12 (configuration not stated)	none (no result: Shh pathway inh)
O=C(c1cccc(S(=O)(=O)NC2CCCCCC2)c1)N1CCCc2ccccc21	none
COc1ccc(S(=O)(=O)Nc2ccc3c(c2)C(=O)N([C@H](C)CO)C[C@H](C)[C@H](CN(C)Cc2ccc(C(F)(F)F)cc2)OCCCC[C@@H](C)O3)cc1	NOMO-1 viab 105 (no result: Shh pathway inh)
C[C@@H]1CCCCO[C@@H](CN(C)C(=O)CCC(F)(F)F)[C@@H](C)CN([C@H](C)CO)C(=O)c2cc(NC(=O)CCCN(C)C)ccc2O1	none
COc1cccc(NC(=O)CSc2ncnc3scc(-c4ccc(C)cc4)c23)c1	none (no result: Shh pathway inh)
N=c1n(CC(=O)c2ccco2)c2ccccc2n1Cc1ccccc1	none
COc1cccc(C(Nc2cc(C)ccn2)c2ccc3ccc(C)nc3c2O)c1 (configuration not stated)	NOMO-1 viab 97 (no result: Shh pathway inh)
CCCCCC1C(=O)O/C(=C\C(=O)O)C1=O (configuration not stated)	none
CCOC(=O)c1c(NC(=O)Cn2cnc3sc(C)c(C)c3c2=O)sc(C)c1C	none (no result: Shh pathway inh)
O=C(Nc1ccc(C2=NCCO2)cc1)c1ccc(C(F)(F)F)cc1	none
COCc1cc(O)c(O)c(O)c1-c1c(COC)cc(O)c(O)c1O	NOMO-1 viab 97
O=C(CCCN1C(=O)c2ccccc2C1=O)Nc1ccccc1F	none (no result: Shh pathway inh)
C[C@@H]1CCCCO[C@@H](CN(C)Cc2ccccc2)[C@@H](C)CN([C@H](C)CO)C(=O)c2cc(NS(=O)(=O)c3ccccc3)ccc2O1	none
Cc1ccc(C(=O)Cn2c3c(sc2=N)CCCC3)cc1	Shh pathway inh 76 (no result: PD-1 reverse act)
Cn1c(SCC(=O)c2cc(C(C)(C)C)c(O)c(C(C)(C)C)c2)nnc1-c1ccncc1	none (no result: PD-1 reverse act, Shh pathway inh)
Cc1cccc(NC(=O)CSc2nnc(-c3cccs3)n2-c2ccccc2)c1	none (no result: Shh pathway inh)
CS(=O)(=O)N(CC(=O)NC1CCCCCC1)c1ccc(I)cc1	none (no result: Shh pathway inh)
C[C@@H]1CN([C@H](C)CO)C(=O)c2cccc(NC(=O)Nc3ccc4c(c3)OCO4)c2O[C@H]1CN(C)Cc1ccc(C(=O)Nc2ccccc2N)cc1	NOMO-1 viab 127 (no result: Shh pathway inh)
Cc1ccc(S(=O)(=O)Nc2cccc3c2O[C@@H](CN(C)Cc2ccc(C(F)(F)F)cc2)[C@@H](C)CN([C@H](C)CO)C3=O)cc1	NOMO-1 viab 90
COc1ccc(C(NC(C)=O)c2c(O)ccc3ccccc23)cc1OC (configuration not stated)	none (no result: Shh pathway inh)
C[C@@H]1CCCCO[C@H](CN(C)S(=O)(=O)c2ccc(F)cc2)[C@@H](C)CN([C@H](C)CO)C(=O)c2cc(NC(=O)Nc3ccc(F)cc3)ccc2O1	none
C[C@@H]1CN([C@H](C)CO)C(=O)c2cc(NS(=O)(=O)c3ccccc3)ccc2O[C@@H]1CN(C)Cc1ccc(Oc2ccccc2)cc1	Shh pathway inh 88
COC(=O)c1cc(OC)c(OC)cc1NC(=O)COc1cccc(C)c1C	none (no result: Shh pathway inh)
Cc1cc(NC(=O)CCCN2C(=O)c3cccc4cccc(c34)C2=O)n(-c2ccccc2)n1	none (no result: Shh pathway inh)
N#Cc1c(NC(=O)CSc2nnc3c(n2)[nH]c2ccccc23)sc2c1CCCC2	none (no result: PD-1 reverse act, Shh pathway inh)
C[C@@H]1CN([C@@H](C)CO)C(=O)c2cccc(NC(=O)C3CC3)c2O[C@@H]1CN(C)Cc1ccc(C(=O)Nc2ccccc2N)cc1	NOMO-1 viab 128 (no result: Shh pathway inh)
C[C@H](CO)N1C[C@H](C)[C@@H](CN(C)Cc2ccc(C(=O)Nc3ccccc3N)cc2)Oc2c(NC(=O)c3ccncc3)cccc2C1=O	none (no result: Shh pathway inh)
O=c1cc(N2CCOCC2)oc2c(-c3ccccc3)cccc12	Shh pathway inh 71, NOMO-1 viab 125
C[C@@H]1CN([C@H](C)CO)C(=O)c2cc(NC(=O)Cc3cn(C)c4ccccc34)ccc2O[C@@H]1CN(C)Cc1ccc(Cl)c(Cl)c1	NOMO-1 viab 112
C[C@@H]1CN([C@H](C)CO)C(=O)c2cccc(NC(=O)NC3CCCCC3)c2O[C@@H]1CN(C)Cc1ccc(Oc2ccccc2)cc1	none
O=C(NCCN1CCOCC1)c1cc(-n2cnnc2)ccc1Cl	none (no result: Shh pathway inh)
COc1ccc(-c2nc(SCC(=O)Nc3ccc(Br)c(Cl)c3)n[nH]2)cc1	none (no result: Shh pathway inh)
Cc1cc(C)cc(N(C(C)C(=O)O)S(C)(=O)=O)c1 (configuration not stated)	none (no result: Shh pathway inh)
O=C1NCN(c2ccccc2)C12CCN(CCCC(c1ccc(F)cc1)c1ccc(F)cc1)CC2	Shh pathway inh 84, NOMO-1 viab 114 (no result: PD-1 reverse act)
C[C@H](CO)N1C[C@H](C)[C@@H](CN(C)Cc2ccc(C(=O)Nc3ccccc3N)cc2)Oc2c(NC(=O)Nc3ccccc3)cccc2C1=O	NOMO-1 viab 127 (no result: Shh pathway inh)
COc1ccc([N+](=O)[O-])cc1NC(=O)CN(c1ccc(I)cc1)S(C)(=O)=O	none (no result: PD-1 reverse act, Shh pathway inh)
Cc1ccc2c(c1)C(C)(C)C1(C)N(Cc3ccccc3)C(=O)CN21 (configuration not stated)	none (no result: Shh pathway inh)
CCn1c(SCC(=O)Nc2ccc(Br)cc2Cl)nnc1-c1ccccc1	none (no result: Shh pathway inh)
Cn1c(SCC(=O)Nc2ccc(Cl)cc2)nnc1-c1ccc(Cl)c(Cl)c1	none (no result: Shh pathway inh)
CCCCN1C(=O)[C@H]2Cc3c([nH]c4ccccc34)[C@H](c3ccc(OC)cc3)N2C1=O	Shh pathway inh 79
O=c1oc(-c2cccnc2)nc2sc3c(c12)CCCCC3	none
O=C(c1ccc(Br)cc1)N1Cc2ccccc2NC1=S	NOMO-1 viab 125
C[C@H]1CN([C@@H](C)CO)C(=O)Cc2cc(NC(=O)Nc3ccc(C(F)(F)F)cc3)ccc2O[C@@H]1CN(C)S(=O)(=O)c1cn(C)cn1	none
O=C(/C=N/O)Nc1cc(C(F)(F)F)cc(C(F)(F)F)c1	Shh pathway inh 69, NOMO-1 viab 116
CC1OC(c2cc3oc(-c4ccccc4)cc(=O)c3c(O)c2O)CC(O)C1O (configuration not stated)	none
CC(C)(Oc1ccc(Cl)cc1)C(=O)Nc1cc(-c2nc3ncccc3o2)ccc1Cl	none (no result: PD-1 reverse act, Shh pathway inh)
Cc1ccc(-c2nnc(-n3cnc4cc(C)c(C)cc43)c3ccccc23)cc1	none (no result: Shh pathway inh)
Cc1ccc(N2C(=O)C(N3C(=O)c4ccccc4C3=O)C2c2ccc(N(C)C)cc2)cc1Cl (configuration not stated)	none (no result: Shh pathway inh)
